Shown are actives, neighbours in structure and some others; about 20% of the full set was active somewhere.
Pf growth 48h: Primary qHTS for delayed death inhibitors of the malarial parasite plastid, 48 hour incubation; Potency, µM (series often up to 28.7 µM), for inactives: at the highest dose activity change, negative = inhibition, most hits filed as inhibitors; actives 5.9% (n = 310,000); P. falciparum luciferase growth in erythrocytes, 48 h; AID 504832, 2011; note: potency is the fitted concentration of half-maximal effect; % is set by controls: 0 for no effect and ±100 for the full control effect
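Read-out is firefly luciferase luminescence from an integrated reporter in P. falciparum, so falling signal marks reduced parasite growth. Infected erythrocytes were at 2% hematocrit and 0.1% parasitemia (final) in Albumax-supplemented RPMI 1640.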
HCMV inh: qHTS Assay for inhibitors of the human cytomegalovirus (HCMV); HFF cells, HCMV-luciferase reporter, 72 h; active compounds read low; activity change, negative = inhibition, % at 57.5 µM; actives 4.5% (n = 410,000); AID 1259415, 2018; in the data active = activity change below about -60%; inconclusive = no clear call, values can overlap the other calls; inactive = above about -39%; note: % is set by controls: 0 for no effect and ±100 for the full control effect
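HFF cells seeded 16 h at 37C, treated with compounds, infected with luciferase-reporter HCMV at MOI 1 PFU/cell; luciferase read at 72 h post infection, normalized to buffer-only and Salinomycin controls.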
Cycloheximide cs: Cycloheximide Counterscreen for Small Molecule Inhibitors of Shiga Toxin; cell reporter, cycloheximide protein synthesis inhibition counterscreen; max response, %; actives 12% (n = 300,000); in the data active = max response mostly above about 13%, no sharp cut-off; inactive = mostly below about 14%; note: read at 38.3 µM for the half of the compounds with a filed dose; 0% is about no effect
Pf growth 96h: Primary qHTS for delayed death inhibitors of the malarial parasite plastid, 96 hour incubation | P. falciparum luciferase reporter growth, 96 h | AID 504834, 2011 | actives 6.9% (n = 320,000) | Potency, µM (doses to about 28.7 µM), inactives show at the highest dose activity change, negative = inhibition, hits mostly inhibitors; note: potency is the fitted concentration of half-maximal effect; % is set by controls: 0 for no effect and ±100 for the full control effect
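P. falciparum expressing integrated firefly luciferase grown in erythrocytes (2% hematocrit, 0.05% parasitemia final) with compounds for 96 hours at 37 C, 5% CO2. Growth inhibition read as loss of luminescence after adding luciferase detection reagent.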
Shiga toxin inh: A qHTS for Small Molecule Inhibitors of Shiga Toxin | Vero cells, Shiga toxin protein synthesis inhibition reporter | AID 2315, 2010 | inhibition, % at 38.7 µM | actives 9.2% (n = 290,000); in the data active = inhibition mostly above about 28%, no sharp cut-off; inactive = mostly below about 43%; note: 0% is about no effect
* = called active by the depositor. Unless noted, calls come from the whole dose curve; as a rule, active = well fitted inhibition curve with a large enough effect; inconclusive = small, poorly fitted or top-dose-only effect, or another doubt; inactive = no such curve, though single readings can be large or run the other way.

`CC(=O)Nc1nc(-c2ccc(-c3ccccc3)cc2)cs1` gave HCMV inh -5.5.
CCc1cc(C(=O)N(Cc2ccccc2)c2c(N)n(CCOC)c(=O)[nH]c2=O)sc1C was read as Pf growth 48h inconclusive, HCMV inh -32.8 and Pf growth 96h 2.1%.
For CN(CCC1CCCCO1)C(=O)CCc1nnc(CCc2ccccc2)o1 (configuration not stated) the results were Pf growth 48h 4.3%, HCMV inh -14.4, Cycloheximide cs 32.0*, Pf growth 96h 24.4% and Shiga toxin inh 46.7*.
Cc1nc2ccc(C(=O)N3CCN(c4ccccc4)CC3)cn2c1N(C)C(=O)CCc1ccccc1 was read as HCMV inh 17.9.
`Cc1ccc2[nH]c3c(=O)n(CC(=O)N(CCN(C)C)Cc4ccccc4)ncc3c2c1` gave HCMV inh -26.9.
Screening Cc1cc(NC(=O)CCC(=O)N(CC(=O)NC2CCCC2)c2cccc(C)c2C)no1 returned HCMV inh 22.4.
`CCOC(=O)c1c(C)n(COCCO)c2ccc(O)cc12` gave Pf growth 48h -4.8%, HCMV inh 0.9, Cycloheximide cs 8.9 and Shiga toxin inh 5.7.
`CC(=NCC1CCCO1)c1c(O)n(C)c(=O)n(C)c1=O` (configuration not stated) gave Pf growth 48h 3.2%, HCMV inh -15.1, Cycloheximide cs 1.7, Pf growth 96h 14.7µM* and Shiga toxin inh -5.3.
CCN(C(=O)c1cnc2ccc(C)cn2c1=O)c1ccccc1 was read as HCMV inh -2.4.
CNC(=O)/C(C#N)=C/c1ccc(-c2ccccc2[N+](=O)[O-])o1 was read as Pf growth 48h -5.7%, HCMV inh -35.2, Cycloheximide cs 36.2*, Pf growth 96h 19.7% and Shiga toxin inh 34.8.
For COc1ccc(NC(=O)CSc2nnc(-c3cccc(O)c3)o2)cc1 the results were Pf growth 48h 83.5%, HCMV inh 86.2, Cycloheximide cs 10.4, Pf growth 96h 25.4% and Shiga toxin inh 33.9.
Screening Cc1ccc(N/N=C/c2ccc3c(c2)OCCO3)cc1Cl returned Pf growth 48h inconclusive, HCMV inh -28.9, Cycloheximide cs 55.4*, Pf growth 96h -20.2% and Shiga toxin inh 27.7*.
Screening COc1cccc(NC(=O)c2nn(C)c(C(=O)Nc3cccc(OC)c3)c2[N+](=O)[O-])c1 returned Pf growth 48h 33.5%, HCMV inh -12.8, Cycloheximide cs -2.0, Pf growth 96h 6.57µM* and Shiga toxin inh 17.6.
Screening C=CCN(CC=C)C(=S)NC(=O)c1ccc(-c2ccccc2)cc1 returned HCMV inh -30.8, Cycloheximide cs 11.1, Pf growth 96h 7.38µM* and Shiga toxin inh -5.3.
CC1CCN(CCCNC(=O)CCc2nnc3n(CCc4ccccc4)c(=O)c4ccccc4n23)CC1 was read as Pf growth 48h inconclusive, HCMV inh 8.1, Cycloheximide cs 17.6, Pf growth 96h -16.5% and Shiga toxin inh 11.8.
Screening CCOC(=O)c1[nH]c2ccc(OCC)cc2c1NC(=O)CN1CCN(c2ccccc2)CC1 returned Pf growth 48h inconclusive, HCMV inh 21.9, Cycloheximide cs 28.5*, Pf growth 96h 51.2% and Shiga toxin inh 59.8.
O=C(Nc1cccc(C(F)(F)F)c1)C(Sc1ncnc2ccccc12)c1ccccc1 (configuration not stated) was read as Pf growth 48h 7.38µM*, HCMV inh 31.8, Cycloheximide cs -5.4, Pf growth 96h inconclusive and Shiga toxin inh -13.5.
`CC(=O)N1CCN(c2ccc(NC(=S)NC(=O)c3ccccc3)cc2)CC1` gave Pf growth 48h -4.9%, HCMV inh -25.2, Cycloheximide cs -2.7, Pf growth 96h inconclusive and Shiga toxin inh -2.0.
COc1ccc(C2CC(=O)c3sc(NC(C)=O)nc3C2)cc1 (configuration not stated) was read as Pf growth 48h inconclusive, HCMV inh -70.2*, Cycloheximide cs 20.0*, Pf growth 96h inconclusive and Shiga toxin inh active.

High-throughput results from PubChem.
